The panel holds about 83,000 compounds, 20% with a hit somewhere; the sample as a whole holds those more often.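 Testing used 96-well plates and a 48-hour single-concentration exposure. Example: -40 means 40% of the starting cells died.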 Unmarked numbers belong to inactive results. Calls of active or inactive are those of the source. The calls were made as follows: active = growth percent below 10; inactive = the rest.

The values below come from PubChem BioAssay (NCI).

Common to all, as to experiment: NCI-60 one-dose screen, 48 h (100 = growth as untreated, 0 = no growth, -100 = all killed)
The test system of one assay is SK-MEL-2 melanoma. Particulars: 10 µM unless noted.
A further assay relates to EKVX NSCLC. The note with it: 10 µM unless noted.
Another assay concerns SN12C renal. Particulars: 10 µM unless noted.
The test system of another assay is TK-10 renal. The note with it: 10 µM unless noted.
The next assay has as its system A498 renal. Particulars: 10 µM unless noted.
In the next assay the test system is CCRF-CEM leukemia. The note with it: 10 µM unless noted.
Another assay deals with MOLT-4 leukemia. The note with it: 10 µM unless noted.
A further assay concerns SR leukemia. The note with it: 10 µM unless noted.
Another assay concerns RPMI-8226 leukemia. The note with it: 10 µM unless noted.
The test system of the next assay is OVCAR-8 ovarian. Particulars: 10 µM unless noted.
The test system of the next assay is OVCAR-5 ovarian. The note with it: 10 µM unless noted.
The test system of the next assay is OVCAR-4 ovarian. The note with it: 10 µM unless noted.
The subject of a further assay is SK-OV-3 ovarian. The note with it: 10 µM unless noted.
In the next assay the test system is IGROV1 ovarian. The note with it: 10 µM unless noted.
Another assay concerns OVCAR-3 ovarian. The note with it: 10 µM unless noted.
Another assay concerns HS 578T breast. The note with it: 10 µM unless noted.
In the next assay the test system is NCI/ADR-RES ovarian. Particulars: 10 µM unless noted.
A further assay concerns ACHN renal. The note with it: 10 µM unless noted.
The subject of another assay is CAKI-1 renal. The note with it: 10 µM.

In the case of `CC(C)CNCC(=O)Nc1ccc(Cc2ccc(NC(=O)CNCC(C)C)cc2)cc1`, the growth is 87.6% in the assay with SK-MEL-2 melanoma; 67.9% with EKVX NSCLC; 49.7% in the assay with SN12C renal; 84.8% in the assay on TK-10 renal; 47.2% in the assay on A498 renal; 26.4% in the assay with CCRF-CEM leukemia. The growth is 23.1% with MOLT-4 leukemia; 6.24% (active) in the assay on SR leukemia; 32.8% in the assay with RPMI-8226 leukemia; 62.1% in the assay on OVCAR-8 ovarian; 72.8% in the assay with OVCAR-5 ovarian; 71.6% with OVCAR-4 ovarian. In addition, the growth is 84.1% with SK-OV-3 ovarian; 47.2% in the assay with IGROV1 ovarian; 74.5% with OVCAR-3 ovarian; 65.1% in the assay with HS 578T breast; 78.2% with NCI/ADR-RES ovarian.

For `COc1ccc2c(c1)C(=O)/C(=C/c1ccc(OCC(=O)c3ccc(Cl)cc3)cc1)O2`, the growth in the assay with SK-MEL-2 melanoma was 87%; in the assay with EKVX NSCLC, 82%; with SN12C renal, 92.2%; in the assay with ACHN renal it was 98.8%; in the assay on CAKI-1 renal it was -53.4% (active); in the assay on A498 renal, 148%. Moreover, the growth with CCRF-CEM leukemia is 29%; in the assay on MOLT-4 leukemia it was 20%; in the assay on RPMI-8226 leukemia, 58.9%; in the assay with OVCAR-8 ovarian, 84.9%; with OVCAR-5 ovarian it was 105%; with OVCAR-4 ovarian, 78.4%. Moreover, the growth was 98.8% with SK-OV-3 ovarian, 83.7% in the assay with OVCAR-3 ovarian, 115% with HS 578T breast and 98.8% with NCI/ADR-RES ovarian.

For `Nc1nc(Cl)cc(NCCCCNc2cc(Cl)nc(N)n2)n1`, the growth in the assay on SK-MEL-2 melanoma was 87.6%; with EKVX NSCLC, 102%; with SN12C renal it was 126%; in the assay with ACHN renal, 107%; in the assay on A498 renal, 174%; in the assay on CCRF-CEM leukemia, 84.5%. In addition, the growth was 94.8% in the assay on MOLT-4 leukemia; 98.9% in the assay with SR leukemia; 96.4% in the assay with RPMI-8226 leukemia; 99.5% with OVCAR-8 ovarian; 94.9% in the assay on OVCAR-5 ovarian; 104% in the assay on OVCAR-4 ovarian. Also, the growth in the assay with SK-OV-3 ovarian was 113%; in the assay on IGROV1 ovarian, -19.9% (active); in the assay with HS 578T breast it was 126%; with NCI/ADR-RES ovarian, 107%.

Consider `COc1cccc(-c2nc3sccn3c2-c2ccnc(NCCNC(=O)Nc3cccc(C(F)(F)F)c3)n2)c1`, for which the growth with SK-MEL-2 melanoma is 61.9%; with EKVX NSCLC, 61.5%; in the assay with SN12C renal it was 68.8%; in the assay on ACHN renal, 46.2%; in the assay with CAKI-1 renal it was 40%; in the assay with A498 renal it was 61.6%. Also, the growth was 27% with CCRF-CEM leukemia; 36.7% in the assay with MOLT-4 leukemia; 38.5% in the assay on SR leukemia; 20.4% in the assay on RPMI-8226 leukemia; 21.3% with OVCAR-8 ovarian; 103% in the assay with OVCAR-5 ovarian. In addition, the growth was 91.1% with OVCAR-4 ovarian; 78.6% in the assay with SK-OV-3 ovarian; 50.9% in the assay on IGROV1 ovarian; 66.3% with OVCAR-3 ovarian; 27.2% with NCI/ADR-RES ovarian.

Regarding `O=c1c2ccccc2sc2c(N3CCCC3)nc3ccccc3c12`, the growth is 127% with SK-MEL-2 melanoma; 103% in the assay with EKVX NSCLC; 91.3% with SN12C renal; 98.6% with ACHN renal; 73% in the assay with A498 renal; 92.1% in the assay on CCRF-CEM leukemia. Moreover, the growth in the assay on MOLT-4 leukemia is 102%; with SR leukemia, 81.5%; in the assay with RPMI-8226 leukemia, 92.8%; with OVCAR-8 ovarian it was 93.6%; in the assay on OVCAR-5 ovarian, 112%; in the assay on OVCAR-4 ovarian, 95.2%. In addition, the growth with SK-OV-3 ovarian was 118%; in the assay with IGROV1 ovarian, 85.8%; in the assay on OVCAR-3 ovarian, 107%; in the assay with HS 578T breast, 89.6%; in the assay on NCI/ADR-RES ovarian it was 102%.

Take `CCCCCCCCCCCCCCCC(=O)NS(=O)(=O)OC[C@H]1O[C@@H](n2cnc3c(N)ncnc32)[C@H](O)[C@@H]1O`: the growth in the assay with SK-MEL-2 melanoma is -24.7% (active); in the assay with EKVX NSCLC, -8.18% (active); in the assay on SN12C renal it was -12.9% (active); in the assay with ACHN renal, -18.6% (active); with CAKI-1 renal, -61.4% (active); in the assay on A498 renal, -95.6% (active). For the same compound, the growth in the assay on CCRF-CEM leukemia was 5.11% (active); with MOLT-4 leukemia it was -4.18% (active); with SR leukemia, 0.423% (active); with RPMI-8226 leukemia, 22.8%; in the assay with OVCAR-8 ovarian, -10.9% (active); in the assay with OVCAR-5 ovarian, -45.3% (active). Besides, the growth was -48.4% (active) in the assay on OVCAR-4 ovarian; -18.5% (active) in the assay on SK-OV-3 ovarian; -52.2% (active) with IGROV1 ovarian; -75.1% (active) in the assay with OVCAR-3 ovarian; -14.6% (active) in the assay with HS 578T breast; -20.5% (active) in the assay on NCI/ADR-RES ovarian.

As for `NC(N)=N/N=C/c1ccc([N+](=O)[O-])cc1`, the growth is 115% in the assay with SK-MEL-2 melanoma; 102% with EKVX NSCLC; 96.7% in the assay on SN12C renal; 106% with ACHN renal; 112% in the assay with CCRF-CEM leukemia; 97.5% in the assay with MOLT-4 leukemia. Besides, the growth with SR leukemia was 110%; in the assay with OVCAR-8 ovarian it was 108%; in the assay with OVCAR-5 ovarian it was 99.1%; in the assay on OVCAR-4 ovarian, 102%; with SK-OV-3 ovarian it was 108%; in the assay with IGROV1 ovarian, 125%. Also, the growth was 117% in the assay on OVCAR-3 ovarian, 86.5% in the assay with HS 578T breast and 78.5% in the assay with NCI/ADR-RES ovarian.

For the compound `COc1cc(NC(C)CCCN2C(=O)c3ccccc3C2=O)c2ncccc2c1OC` (configuration not stated), the growth with SK-MEL-2 melanoma was 94.8%; in the assay on EKVX NSCLC, 69%; in the assay on SN12C renal, 109%; in the assay on TK-10 renal, 93.6%; with ACHN renal, 97.9%; in the assay with CCRF-CEM leukemia, -26.9% (active). Also, the growth in the assay on MOLT-4 leukemia is -67.5% (active); in the assay on SR leukemia it was 35.4%; in the assay with RPMI-8226 leukemia it was 55.5%; in the assay with OVCAR-8 ovarian it was 85.5%; with OVCAR-5 ovarian, 99.1%; with OVCAR-4 ovarian, 50.8%. In addition, the growth was 92.5% with SK-OV-3 ovarian, 63.6% in the assay on IGROV1 ovarian, 95.7% with HS 578T breast and 90.6% in the assay on NCI/ADR-RES ovarian.
